Measurements from ChEMBL document CHEMBL1157539, “Thousands of chemical starting points for antimalarial lead identification” (Nature, 2010).
“And” between values parts separate entries of the source, which are not always exact repeats. Equal values may be shown once.

What follows are molecules tested on HepG2 (assay: GSK_TCMDC: Percent inhibition of human HepG2 cell line. Test compounds present at 10uM.).
Type: functional

SMILES	Inhibition
O=C(NCc1ccccc1)c1nn(CCCN2CCC3(CC2)C(=O)NCN3c2ccccc2)cc1-c1ccc(Cl)c(Cl)c1	6%
Br.CC(Cc1ccc(SC(C)(C)C)cc1)NCC(O)c1cccc(Cl)c1 (stereo not drawn)	14%
CC(Cc1ccc([N+](=O)[O-])cc1)NCC(O)c1cccc(C(F)(F)F)c1 (stereo not drawn)	0%
Cc1cccc(C(=O)Nc2ccnc(N(C)C3CCN(CC(C)C)CC3)c2)c1.O=C(O)C(F)(F)F	10%
CC(C)CNCc1cccc(-c2ccccc2CN(C(=O)Nc2ccccc2)C2CCN(Cc3ccccc3)CC2)c1.O=C(O)C(F)(F)F	36%
CC[C@H]1CN2CC[C@H]1C[C@H]2[C@H](O)c1cc(-c2ccc(F)cc2)nc2ccc(OC)cc12.Cl	34%
COc1ccc(O)c(CN2CCN(c3cc(C)ccc3C)CC2)c1	7%
Cn1nc(-c2ccc(S(=O)(=O)NC3CCC(CN4CCC(c5c[nH]c6ccccc56)CC4)CC3)s2)cc1C(F)(F)F (stereo not drawn)	35% and 38%
N#Cc1c(Cl)cccc1Oc1ccc(S(=O)(=O)NC2CCC(CN3CCC(c4c[nH]c5ccccc45)CC3)CC2)cc1 (stereo not drawn)	31% and 29%
CN(C)CCCn1cc(C(=O)OC2CC3CCC(C2)N3C)c2cc(-c3ccccc3)ccc21.Cl (stereo not drawn)	97%
COc1ccc(C(=O)C2CC2CN2CC=C(c3c[nH]c4ccc(OC)nc34)CC2)cc1 (stereo not drawn)	8%
O=C(NC1CCC(CN2CCC(c3c[nH]c4ccccc34)CC2)CC1)c1cnn(-c2ccccc2)c1-c1ccccc1Cl (stereo not drawn)	66%
CC(C)c1ccc(C=CC(=O)NC2CCC(CN3CCC(c4c[nH]c5ccccc45)CC3)CC2)cc1 (stereo not drawn)	50%
CC(=O)Nc1ccc(CN2CCC(N(C)c3cc(NC(=O)c4cccs4)ccn3)CC2)cc1.O=C(O)C(F)(F)F	0%
O=C(O)C(F)(F)F.O=C(c1cccs1)N(Cc1cccc(-c2ccc(CNC3CCCC3)cc2)c1)C1CCN(Cc2ccccc2)CC1	20%
COc1cc(/C=C/C(=O)NC2CCC(CN3CCC(c4c[nH]c5ccccc45)CC3)CC2)ccc1O (stereo not drawn)	11% and 19%
Cc1cc(N(C)C2CCN(C)CC2)nc(Nc2ccc(Cl)cc2)n1	15%
CC(C)(C)c1ccc(Cn2nc(C(=O)N3CCN(C(=O)C4CCCO4)CC3)c3ccccc32)cc1 (stereo not drawn)	0%
COc1ccc(CC(C)NCC(O)c2cccc(Cl)c2)cc1C (stereo not drawn)	11%

SMILES	Inhibition
O=C(Nc1ccc(Oc2ccccc2)cc1)NC1CCC(CN2CCC(c3c[nH]c4ccccc34)CC2)CC1 (stereo not drawn)	55%
COc1ccc(CC(C)NCC(O)c2ccc(Cl)c(Cl)c2)cc1 (stereo not drawn)	0%
CC[C@H]1CN2CC[C@@H]1C[C@H]2[C@H](O)c1cc(N2CCC(O)(c3ccc(Cl)cc3)CC2)nc2ccc(OC)cc12	21%
CN(C)CCCOc1ccc(CN2CCC(c3c[nH]c4ccc(NCC5CCCCC5)cc34)CC2)cc1.O=C(O)C(F)(F)F	58%
O=C(c1cc(C(=O)NCc2ccc(Cl)cc2)c(=O)n(Cc2ccc(Cl)cc2)c1)c1cc(F)ccc1O	7%
O=c1c2ccccc2nc(/C=C/c2ccc([N+](=O)[O-])cc2)n1-c1ccccn1	5%
Br.COC(=O)c1ccc(CC(C)NCC(O)c2cccc(SC(F)(F)F)c2)cc1 (stereo not drawn)	7%
O=C(/C=C/c1ccc(Cl)c(Cl)c1)NCC1CCC(CN2CCC(c3c[nH]c4ccccc34)CC2)CC1 (stereo not drawn)	54%
CC(C)CNCc1cccc(-c2cccc(CN(C(=O)Nc3ccccc3)C3CCN(Cc4ccccc4)CC3)c2)c1.O=C(O)C(F)(F)F	31%
COc1cc(C=CC(=O)N2CCC(CN3CCC(c4c[nH]c5ccccc45)CC3)CC2)cc(OC)c1	19%
CC(=O)N(Cc1ccc(-c2ccc(CNCCc3ccccc3)cc2)cc1)C1CCN(Cc2ccccc2)CC1.O=C(O)C(F)(F)F	45%
O=c1n[n+](C2CCCCC2)[n-]o1	0%
CN(c1cc(NC(=O)c2ccccc2)ccn1)C1CCN(Cc2cccc(F)c2)CC1.O=C(O)C(F)(F)F	0%
CCOc1ccc(Br)cc1/C=C/C(=O)Nc1ccc2c(c1)C1CCC2N1C.O=C(O)C(F)(F)F (stereo not drawn)	60%
Cc1cc(C(=O)NC2CCN(CC3(c4ccc(Cl)cc4)CCC3)CC2)on1	5%
CNC(=O)c1ccc2[nH]cc(C3CCN(CC4CCC(NC(=O)/C=C/c5ccc(Cl)c(Cl)c5)CC4)CC3)c2c1 (stereo not drawn)	0%
COC(=O)c1ccc(CC(C)NCC(O)c2cccc3ccccc23)cc1 (stereo not drawn)	3%
O=[N+]([O-])c1ccc(Oc2c(Cl)cc(S(=O)(=O)NC3CCC(CN4CCC(c5c[nH]c6ccccc56)CC4)CC3)cc2Cl)c(Cl)c1 (stereo not drawn)	30%
COC(=O)CN(C(=O)/C=C/c1ccc(Cl)c(Cl)c1)C1CCC(CN2CCC(c3c[nH]c4ccccc34)CC2)CC1 (stereo not drawn)	31%
